Assay results from PubChem BioAssay AID488899 (Broad Institute, 2010).
Among all 330,000 compounds or so, about 2,800 (0.85%) were called active.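 The calls were made as follows: active = mean inhibition across replicates of 60% or more, whatever share of single replicates reaches that level; inconclusive = some that reach 60%, reason not given; inactive = mean inhibition across replicates below 60%.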 For the sample, actives were picked, then their nearest neighbours and some compounds at random.

Assay: MITF transcriptional activity suppression – cell-based, SK-MEL-5, single point, luciferase, primary screen (AID 488899)
Details: SK-MEL-5 TRPM1 promoter luciferase, 24 h; at 12.5 µM; hits give high values

inhibition, active:
CCCCNC(=O)C(C)N(CCN(C)C)C(=O)CCCN1C(=O)NC(c2ccc(Cl)cc2)C(C(=O)OCc2ccccc2)=C1C (stereo not drawn) 91.1%
CC(=O)/C(=N\Nc1ccc(Cl)cc1Cl)Sc1cccc2cccnc12 65.6%
O=C(Nc1ccccc1Cl)/C(Cl)=C(\Cl)S(=O)c1ccccc1 (stereo not drawn) 97%
COc1ccc(C2=Nn3c(nnc3-c3ccccc3OC)SC2)cc1OC1CCCC1 65.9%
CCN1/C(=C\c2ccc3ccccc3[n+]2CC)Sc2cc(C)ccc21 104%
Oc1c(CN2CCCC2)cc(COCc2ccccc2)c2cccnc12 73.5%
CC(=O)Nc1ccc(Nc2c3ccccc3nc3ccccc23)cc1 62.4%
COc1ccc(C(=O)/C=C/Nc2ccccn2)cc1 67.5%
CCOc1ccc(-n2c(O)c(/C=N/Nc3nc(C)cc(C)n3)c3ccccc3c2=O)cc1 67.6%
COc1ccc(Nc2ncnc3ccc(Br)cc23)c(OC)c1 67.9%
O=C(C[C@H]1C/C=C\C[C@@H](NC(=O)OCC2c3ccccc3-c3ccccc32)C(=O)O[C@@H](c2ccccc2)CNC1=O)N[C@H](CO)Cc1ccccc1 86.8%
CC1(C)CC(N2CCN(C(c3ccccc3)c3ccccc3)CC2)=CC(=[N+]2CCCCC2)C1 94%
Cc1ccsc1C(=O)OCC(=O)c1cc(C)n(CC2CCCO2)c1C (stereo not drawn) 68%
CC1CCCCC1NC(=O)/C(C#N)=C/C=C/c1ccccc1[N+](=O)[O-] (stereo not drawn) 87%
C/C(=N\NC(=O)c1ccccc1F)c1ccccn1 62.2%
O=c1[nH]c(=S)[nH]c(O)c1/C=C1\C=Nc2ccccc21 65.4%
COc1ccc2c(c1OC)C(=O)OC2Nc1nc(-c2ccccc2)cs1 (stereo not drawn) 68.6%
COc1ccc(CS(=O)/C(Cl)=C(/Cl)C(=O)Nc2ccc(OC)nc2)cc1 (stereo not drawn) 99.4%
O=C1C(Cl)=C(Oc2ccccc2)C(=O)c2ccccc21 89.7%
CCN(CC)S(=O)(=O)c1ccc(NC(=O)c2cccnc2Cl)c(NC(=O)c2cccnc2Cl)c1 74.2%
CC[C@H]1CN2CCc3cc(OC)c(OC)cc3[C@@H]2C[C@@H]1C[C@H]1NCCc2cc(OC)c(OC)cc21 85.1%

inhibition, inactive:
CCOc1ccc(CN2CCNC(=O)C2CC(=O)NCCCC2CCCC2)cc1 (stereo not drawn) -18.3%
CC(C)c1nc2oc3c(N4CCN(C)CC4)ncnc3c2c2c1CCC2 5.53%
CCn1c(CC(=O)Nc2ccc(C)cc2)nnc1SCC(=O)Nc1nc(C)cs1 6.57%
Cn1c(=O)c2c(nc(SCCNS(=O)(=O)c3ccccc3)n2C)n(C)c1=O -8.94%
CC(C(=O)NC1CCCC1)N1CCN(S(=O)(=O)c2ccccc2Cl)CC1 (stereo not drawn) -2.61%
CCOC(=O)c1c(S(=O)(=O)NCC(=O)Nc2ccc(C)cc2)c(C)n(C)c1C 7.89%
CC(=O)c1ccc(S(=O)(=O)N2CCC3(CC2)OCCO3)cc1 8.67%
COc1ccc(-c2cc(=O)oc3cc(OC(C)C(=O)Nc4ccc(CN5CCOCC5)cc4)ccc23)cc1 (stereo not drawn) -4.64%
CC(=O)Nc1ccc(S(=O)(=O)NC2Cc3ccccc3C2)cc1 4.61%
COc1cc2c(cc1OC)C(Nc1ccc(S(N)(=O)=O)cc1)=NC(C)(C)C2 12.1%
O=C(CSc1ccccc1F)NC1CCS(=O)(=O)C1 (stereo not drawn) -4.88%
CCN1C(=O)N[C@@H](c2ccccc2)[C@H](C(C)=O)[C@H]1C 2.98%
Cc1cc(NC(=O)C(C)SCC(=O)Nc2cccc(S(=O)(=O)N3CCCCCC3)c2)no1 (stereo not drawn) 18.1%
COC(C[C@H](O)CC(=O)COCc1ccccc1)OC -3.12%
CCc1ccc(NC(=O)CN2CCC(C(=O)c3ccc(OC)cc3)CC2)cc1 16.5%
O=C(c1ccccc1)N1CCN(c2ccc([N+](=O)[O-])c(NCc3ccco3)c2)CC1 5.6%
CCOc1ccc(CCNC(=O)COC(=O)C2CCN(S(=O)(=O)c3ccccc3)CC2)cc1OCC 9.54%
N#Cc1cc([N+](=O)[O-])ccc1Oc1cccc(/C=N/NC(=O)c2ccc(Cl)cc2)c1 4.52%
CCc1nc(Nc2ccc(NC(C)=O)cc2)c2oc3ccccc3c2n1 5.96%
C=CCn1c(CNS(=O)(=O)c2ccc(Br)cc2)nnc1SC -0.805%
COc1ccc(C2=NN(c3nc4ccccc4s3)C(=O)C2)cc1 19.7%
CC(=O)Oc1ccc2c(c1)C(=O)c1ccccc1C2=O -2.87%
Cc1ccc(S(=O)(=O)NCc2ccc(C(=O)NC3CCC(C)CC3)cc2)cc1 (stereo not drawn) -5.23%
CC(C)(C)OC(=O)C[C@@H]1C/C=C\C[C@@H](CC(=O)N[C@H](CO)Cc2ccccc2)C(=O)NC[C@@H](c2ccccc2)OC1=O 1.12%
O=C(NN=Cc1ccccc1O)NN=Cc1ccccc1O 22.9%
Cc1cc(C)nc(SCC(=O)N(C)C)n1 2.39%
Cc1cc(C)nc(SCc2ccccc2C#N)n1 4.69%
CN(CC(=O)O)C(=O)c1ccccc1 -4.07%
CCOc1ccc(-n2cnc3c(=O)[nH]c(N)nc32)cc1 -21.7%
COC(=O)c1sccc1NC(=S)Nc1ccc(C)cc1 -74.3%
CCN(CC)C(=O)CN(c1cccc([N+](=O)[O-])c1)S(=O)(=O)c1ccccc1 -4.33%
Cc1ccc(CN(Cc2cccnc2)C(=S)Nc2cc(Cl)ccc2C)cc1 1.58%
O=[N+]([O-])c1ccccc1/C=C/CN1CCCC(CO)C1 (stereo not drawn) 3.33%
CC1=Nn2c(nnc2-c2ccccc2)SC1 -0.377%
O=S(=O)(NCCNS(=O)(=O)c1ccccc1)c1ccccc1 11.2%
COc1ccc(CNC(=O)CN2C(=O)c3ccccc3S2(=O)=O)cc1 13.6%
O=C(Cn1cnc2ccccc2c1=O)NCC1COc2ccccc2O1 (stereo not drawn) -4.59%
Cc1ccc(CNS(=O)(=O)CCNC(=O)c2ccccc2)cc1 -8.66%
Cc1ccc(CN(CC(=O)NCC2CCCO2)S(=O)(=O)c2ccc(C)cc2)cc1 (stereo not drawn) -1.73%
O=C(O)CCCn1c(=O)c2cccn2c2ccc(F)cc21 7.45%
O=C(CN1CCc2ccccc2C1)Nc1cccc(S(=O)(=O)N2CCOCC2)c1 4.73%
CNN/C(N=Cc1ccc([N+](=O)[O-])s1)=N\S(=O)(=O)c1cc(C)c(Cl)cc1SCc1ccccc1 24.1%
CCOc1nc(NCCN2CCOCC2)nc(Nc2ccc(C)cc2)n1 -2.25%
Nc1ccc2c(c1)C(O)c1ccc(Cl)cc1-2 (stereo not drawn) -6.14%
Cc1cccc(CS(=O)(=O)c2ncc(Cl)c(C(=O)Nc3ccc(F)cc3)n2)c1 41%
Brc1ccc2ncnc(NCc3cccnc3)c2c1 -1.36%
CC(NC(=O)c1ccccc1)C(=O)Nc1ccccc1 (stereo not drawn) -6.34%
CC(=O)Nc1ccc(NC(=O)C(C)n2c3ccccc3c3nc(=O)cc(C)n32)cc1 (stereo not drawn) 11.5%
CCN(C(=O)COC(=O)c1c(NC(C)=O)sc(C)c1C)C1CCS(=O)(=O)C1 (stereo not drawn) 11%
Nc1ccc(-n2nncc2-c2ccco2)cc1 -11.2%
COC(=O)COc1ccc2c(=O)c(Oc3ccccc3Br)coc2c1 -0.261%
O=C1c2ccccc2C(=O)N1CC1c2ccccc2CCN1S(=O)(=O)c1ccccc1 (stereo not drawn) -6.02%
CCOC(=O)c1ccccc1NC(=O)CSc1nc2c(sc(=S)n2CC)c(=O)[nH]1 -3.35%
Cc1ccc(-c2nn(C(C)(C)C)c3ncnc(N)c23)cc1 3.91%
COc1cc(CC(=O)Nc2nc(-c3ccc(F)c(F)c3)cs2)cc(OC)c1OC 0.159%
Cc1ccc(N2C(=O)CC(Nc3cccc4ccccc34)C2=O)cc1 (stereo not drawn) 8.42%
COc1cc(OC)cc(C(=O)NNC(=O)CCOc2ccccc2OC)c1 -4.37%
CCN1CCN(C(=O)CSc2ccc(C)cc2)CC1 -21.2%
CC1CCCCC1NC(=O)COC(=O)Cc1ccc(Cl)cc1 (stereo not drawn) 6.02%
O=c1ccn([C@@H]2O[C@H](CNS(=O)(=O)c3cc4ccccc4s3)[C@@H](O)[C@H]2O)c(=O)[nH]1 -0.592%
O=C(Nc1ccc(-c2csc(Nc3cccc(C(F)(F)F)c3)n2)cc1)c1cccc(C(F)(F)F)c1 -14.9%
Cc1cccc(NC(=O)c2nnn(-c3cccc(C(F)(F)F)c3)c2N)c1 -39.6%
C[C@@H](NC(=O)c1nc[nH]c1C(=O)N1CCN(C(=O)OC(C)(C)C)CC1)c1ccccc1 -1.66%
CC12CN3CCN(CC(C3)/C1=N\NC(=O)c1ccccc1N)C2 9.43%
O=[N+]([O-])c1ccccc1/C=C/CN1CCC(O)CC1 -6.15%
Cn1cc(S(=O)(=O)N2CCN(c3ccc(F)cc3)CC2)c(=O)n(C)c1=O 1.94%
CCOC(=O)CN/C=C(\C#N)c1ccc(F)cc1 19.8%
COc1ccc(C(=O)Nc2ccccc2C(=O)N2CCN(c3ccccc3)CC2)cc1 -1.5%
C[C@H]1CN([C@@H](C)CO)C(=O)Cc2cc(NC(=O)Cc3ccccc3)ccc2O[C@H]1CN(C)S(=O)(=O)c1cccs1 14.1%
COc1ccc(C(=O)OCC(=O)c2cc(C)n(CC3CCCO3)c2C)cc1[N+](=O)[O-] (stereo not drawn) -13.5%
COc1ccc(C(=O)NCC(c2ccco2)N2CCc3ccccc32)cc1OC (stereo not drawn) 5.95%
CCOc1ccc(C(=O)CCC(=O)Nc2ccncc2)cc1 8.37%
